Bioassay records (PubChem BioAssay)
HT1080-NT tox: qHTS for induction of synthetic lethality in tumor cells producing 2HG: qHTS for the HT-1080-NT fibrosarcoma cell line. HT-1080-NT fibrosarcoma viability, CellTiter-Glo ATP luminescence, 48 h. AID 686970, 2013. Potency, µM (titrated, usually from 46.1 µM), usual class: cytotoxic. hit rate 1.6% among 360,000;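 further: NT is the 2HG producing partner of a matched IDH1 knockdown line; nearly all actives have a fitted effect of over 55% in size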
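HT-1080-NT; 750 cells/well; 5% FBS RPMI; 48 h compound, 37 degrees C; CellTiter-Glo luminescence; curve fitting and curve-class assignment.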
SW480 rereplic: A quantitative high throughput screen for small molecules that induce DNA re-replication in SW480 colon adenocarcinoma cells; Potency, µM (top dose mostly 46.1 µM), actives largely listed as activators; SW480 DNA re-replication, Hoechst DNA content imaging, 48 h; hit rate 1.8% among 340,000; AID 624297, 2012; further: nearly all actives have a fitted effect of over 55% in size
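Hoechst fluorescence of nuclei (405 nm excitation, 500-530 nm emission) measured by plate-scanning imager after 48 hr compound exposure at 37 C; re-replication scored as increased number of nuclei with elevated intensity.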
MCF10A rereplic: A quantitative high throughput screen for small molecules that induce DNA re-replication in MCF 10a normal breast cells. MCF 10A DNA re-replication, Hoechst nuclear intensity, 48 h. Potency, µM (top dose mostly 46.1 µM), usual class: activators. hit rate 2.9% among 350,000. AID 624296, 2012; further: nearly all actives have a fitted effect of over 50% in size
HT1080 IDH1KD tx: qHTS for induction of synthetic lethality in tumor cells producing 2HG: qHTS for the HT-1080-IDH1KD cell line; Potency, µM (top dose mostly 46.1 µM), actives largely listed as cytotoxic; HT-1080 IDH1 knockdown viability, ATP luminescence, 48 h; hit rate 2% among 360,000; AID 686971, 2013
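Luminescent ATP read-out (CellTiter-Glo, 10 min at room temperature) after 48 h compound exposure at 37 °C gave viability of IDH1-knockdown HT-1080 cells. Activity was normalised to DMSO and cell-free wells, then fitted as concentration-response curves.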
KB-3-1 tox: qHTS assay for MDR1-selective chemotherapeutics: Primary screen using the parental adenocarcinoma cell KB-3-1. KB-3-1 viability, CellTiter-Glo ATP luminescence, 72 h. Potency, µM (titrated, usually from 46.1 µM), actives largely listed as cytotoxic. hit rate 1.4% among 400,000; further: nearly all actives have a fitted effect of over 60% in size
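Screening of KB-3-1 cells (DMEM, 10% FBS, phenol-red free) ran from lowest to highest compound concentration; after 72 h at 37 °C viability was read luminescently and curves fitted.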
KB-V1 cytotox: qHTS assay for MDR1-selective chemotherapeutics: Primary screen using the drug-selected MDR subline cells KB-V1; KB-V1 MDR cells viability, CellTiter-Glo, 72 h; Potency, µM (titrated, usually from 46.1 µM), usual class: cytotoxic; hit rate 3.4% among 400,000; AID 1347076, 2019; further: nearly all actives have a fitted effect of over 60% in size
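In this primary screen, KB-V1 cells overexpressing P-gp are incubated with library compounds (lowest to highest concentration) for 72 h at 37 degrees C before a luminescent ATP viability read.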
Numbers stand for hits; i = inactive; ? = inconclusive; nt = no result given; [ ] = another dose, or the depositor's remark. This is a sample that favours compounds with a hit; in the whole collection about 7.9% have one here. The call rests on the fitted dose curve; in most records, active means well fitted curve in the direction sought with a large enough effect; inconclusive means small, poorly fitted or top-dose-only effect, or another doubt; inactive means no such curve, though single readings can be large; an effect the other way counts as inactive or inconclusive.

SMILES	HT1080-NT tox	SW480 rereplic	MCF10A rereplic	HT1080 IDH1KD tx	KB-3-1 tox	KB-V1 cytotox
Cc1ccc(S(=O)(=O)/N=C(/Nc2ccc([N+](=O)[O-])cc2[N+](=O)[O-])c2ccccc2)cc1	i	i	?	i	i	16.4µM
O=C(/C=C/c1ccc(F)cc1)Nc1cc(S(=O)(=O)N2CCOCC2)ccc1N1CCCC1	i	?	i	i	i	i
CC(C)(C)c1ccc(S(=O)(=O)NNC(=O)c2cc3ccccc3[nH]2)cc1	20.6µM	i	i	20.6µM	i	i
COc1ccc(C(=O)NCCc2cc3c(OC)ccc(OC)c3[nH]c2=O)cc1OC	?	i	i	i	i	?
COc1cccc(C(=O)Nc2ccc3nc(SCC(=O)N4CCc5ccccc54)sc3c2)c1	nt	nt	nt	nt	i	i
COc1ccc(S(=O)(=O)N2CCC(NC(=O)Nc3ccc(C)cc3)CC2)cc1	i	i	i	i	i	18µM
CCCCNC(=O)c1cnn2c(C)c(Cc3c(F)cccc3Cl)c(C)nc12	nt	nt	nt	nt	i	i
Cc1cc(C)c2c(N)c(C(=O)Nc3ncc(C)s3)sc2n1	?	?	9.2µM	?	i	?
O=C(NN=C(Cc1ccccc1)Cc1ccccc1)c1ccc(F)cc1	i	i	i	i	i	i
Cc1ccc(SCC(=O)Nc2ccc(O)c(-c3nc4cc(C)ccc4o3)c2)cc1	nt	nt	nt	nt	i	i
Cn1nc(C(C)(C)C)cc1N1C(=O)CCC1(C)C(=O)NC1CCCC1 (centres undefined)	i	nt	nt	i	i	i
C=CCn1c(=N)n(CC(O)COc2ccccc2OC)c2ccccc21 (centres undefined)	i	i	i	i	i	i
Cc1ccc(NC(=O)c2sc3nc(N4CCOCC4)c4c(c3c2N)CC(C)(C)OC4)cc1	i	i	?	i	i	i
CN(C)/C=N/c1ncc(C(=O)c2ccccc2)s1	i	i	i[0.0737 µM]	i	i	i
CC(C)Sc1nc2sc3c(c2c2nnc(SCC(=O)NCc4ccco4)n12)CCCC3	i	i	?	i	i	18.4µM
CCOC(=O)c1sc2nccc(N(C)C)c2c1N=CNOCc1c(F)cccc1Cl	i	?	15µM	i	i	?
O=C(CCCCCn1c(SCc2ccncc2)nc2ccccc2c1=O)NCc1ccco1	?	i	?	11µM	i	?
Cc1cc(C(=O)CSc2nnnn2C)c(C)n1C1CC1	i	i	i	i	i	i
O=C/C(=C\Nc1ccc(Br)cc1)c1nc2ccccc2o1	i	i	i	i	i	i
COc1ccccc1NS(=O)(=O)c1cc(NC(=O)Nc2ccccc2)ccc1N1CCCCC1	i	i	i	i	i	?
COc1cccc(C(=O)NC(=S)NCc2ccco2)c1	i	i	i	i	i	i
O=c1[nH]ncc(NCCc2ccccc2)c1Cl	i	i	i	i	?	8.2µM
NC(=O)C1CCN(c2nccc(-c3ccc4c(c3)OCCO4)n2)CC1	nt	nt	nt	nt	9.2µM	?
Cc1cc(C(=O)N/N=C/C=C/c2ccccc2)n[nH]1	i	?	i	?	i	i
COCCn1c(C)cc(C(=O)COC(=O)c2ccccc2Br)c1C	i	i	i	i	i	i
Cc1cc(-c2nnn(CCCOC(C)(C)C)c2C)ccc1-c1cn(CCCOC(C)(C)C)nn1	i	nt	nt	i	i	i
COc1ccc2oc(C)c(C(N)=O)c2c1	i	i	i	i	i	i
COc1ccc(/C=N/NC(=S)NCc2ccccc2)cc1OC	i	i	i	i	i	20.6µM
